Source: ChEMBL document CHEMBL3988442, “University of Dundee, Small-Polar-MMV Screening Library” (2021)
For some assays here: Entries with a potency or affinity are not part of this list.

Columns and labels:
Set-up in all cases: scale not given: direction of the effect not stated beside the values
[1] = target: Protein translocase subunit SecA (Escherichia coli (strain K12)) (UniProt P10408); assay: Assay to Identify E. coli SecA ATPase Inhibitors; type: functional; conditions: 30 µM
[2] = target: T1, Ubiquitin-activating enzyme e1, putative (Leishmania donovani (strain BPK282A1)) (UniProt E9BSI1); assay: Leishmania donovani Ubiquitin Activating Enzyme (LdE1); type: functional; conditions: 30 µM
T1 sequence (whole entry): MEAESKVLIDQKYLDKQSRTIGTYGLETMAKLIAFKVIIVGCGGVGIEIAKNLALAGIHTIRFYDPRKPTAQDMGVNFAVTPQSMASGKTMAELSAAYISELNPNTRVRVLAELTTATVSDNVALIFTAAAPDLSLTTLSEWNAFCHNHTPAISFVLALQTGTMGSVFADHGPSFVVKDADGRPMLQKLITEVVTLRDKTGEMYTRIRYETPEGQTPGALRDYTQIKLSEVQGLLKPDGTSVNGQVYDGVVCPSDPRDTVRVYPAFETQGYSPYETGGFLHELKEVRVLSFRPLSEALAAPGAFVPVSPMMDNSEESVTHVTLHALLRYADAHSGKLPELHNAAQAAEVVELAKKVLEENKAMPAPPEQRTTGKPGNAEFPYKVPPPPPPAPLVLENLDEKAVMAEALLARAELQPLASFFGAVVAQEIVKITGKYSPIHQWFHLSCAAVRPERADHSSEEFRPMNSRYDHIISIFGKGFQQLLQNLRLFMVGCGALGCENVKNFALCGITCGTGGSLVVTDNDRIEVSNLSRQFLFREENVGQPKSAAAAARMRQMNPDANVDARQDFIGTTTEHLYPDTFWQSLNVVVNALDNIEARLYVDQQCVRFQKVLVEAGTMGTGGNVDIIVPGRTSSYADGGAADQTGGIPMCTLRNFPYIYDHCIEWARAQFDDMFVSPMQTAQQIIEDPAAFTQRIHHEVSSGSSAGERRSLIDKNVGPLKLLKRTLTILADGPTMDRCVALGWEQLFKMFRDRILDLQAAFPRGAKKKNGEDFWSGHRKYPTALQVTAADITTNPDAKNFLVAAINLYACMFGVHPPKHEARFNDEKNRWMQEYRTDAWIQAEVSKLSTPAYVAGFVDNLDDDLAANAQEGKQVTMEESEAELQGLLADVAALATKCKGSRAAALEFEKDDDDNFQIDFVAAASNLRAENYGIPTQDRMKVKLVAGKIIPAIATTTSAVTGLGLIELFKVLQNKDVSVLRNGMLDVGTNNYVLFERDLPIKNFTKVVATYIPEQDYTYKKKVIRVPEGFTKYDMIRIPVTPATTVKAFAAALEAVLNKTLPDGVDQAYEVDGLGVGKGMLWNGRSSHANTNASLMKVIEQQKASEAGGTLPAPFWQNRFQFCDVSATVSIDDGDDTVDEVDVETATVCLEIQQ

[3] = target: AMP-activated protein kinase, AMPK (Homo sapiens) (UniProt P54646+O43741+P54619+Q9UGJ0+Q9Y478+Q13131+Q9UGI9); assay: AMP-dependent Kinase enzyme assay. An in vitro enzyme assay that detects ADP turnover that is directly proportional to AMPK activity. This uses naive AMPK that is activated during the assay with MK-8722; type: functional; conditions: 30 µM
[4] = target: Sialic acid-binding Ig-like lectin 9 (Homo sapiens) (UniProt Q9Y336); assay: Hs-Siglec9 ALPHAscreen SOP 20170721; conditions: 10 µM
Sequence of Sialic acid-binding Ig-like lectin 9 (Homo sapiens) (Q9Y336 whole entry): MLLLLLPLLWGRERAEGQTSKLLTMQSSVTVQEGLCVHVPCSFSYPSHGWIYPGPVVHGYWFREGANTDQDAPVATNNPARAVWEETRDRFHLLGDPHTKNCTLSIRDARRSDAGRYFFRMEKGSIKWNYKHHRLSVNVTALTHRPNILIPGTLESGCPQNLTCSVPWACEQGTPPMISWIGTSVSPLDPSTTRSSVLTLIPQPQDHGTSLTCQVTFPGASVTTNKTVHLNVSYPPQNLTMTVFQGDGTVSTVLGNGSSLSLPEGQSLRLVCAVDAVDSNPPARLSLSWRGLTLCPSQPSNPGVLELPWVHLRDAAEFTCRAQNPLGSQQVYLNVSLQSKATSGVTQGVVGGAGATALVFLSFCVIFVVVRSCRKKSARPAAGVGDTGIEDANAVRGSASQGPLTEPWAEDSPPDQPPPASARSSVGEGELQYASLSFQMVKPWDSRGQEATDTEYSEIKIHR

Trypanosoma cruzi = assay: Trypanosoma cruzi phosphomannomutase and mannose-1-phosphate guanylyltransferase assay; type: functional; conditions: 10 µM
[5] = target: T2, Arginase-2, mitochondrial (Homo sapiens) (UniProt P78540); assay: in vitro enzyme assay to detect the production of urea directly proportional to the activity of Arginase II; type: functional; conditions: 33.3 µM; also: in the data most compounds retested in dose-response had high values
T2 sequence (whole entry): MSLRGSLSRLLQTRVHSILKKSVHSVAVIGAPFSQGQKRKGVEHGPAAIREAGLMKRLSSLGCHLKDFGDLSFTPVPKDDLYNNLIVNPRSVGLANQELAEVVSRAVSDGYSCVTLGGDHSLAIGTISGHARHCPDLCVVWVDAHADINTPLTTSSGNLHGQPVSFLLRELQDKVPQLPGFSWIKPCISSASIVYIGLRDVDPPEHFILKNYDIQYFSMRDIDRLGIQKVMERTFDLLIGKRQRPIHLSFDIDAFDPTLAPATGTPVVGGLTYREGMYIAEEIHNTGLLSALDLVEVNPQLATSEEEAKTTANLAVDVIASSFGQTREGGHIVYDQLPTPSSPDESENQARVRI

[6] = target: T3, Proteasome subunit beta (Trypanosoma cruzi) (UniProt O96673); assay: Trypanosoma cruzi proteasome chymotrypsin-like activity (TcProtChymo) assay.; also: in the data most compounds retested in dose-response had high values; type: functional; conditions: 9.37 µM
T3 sequence (whole entry): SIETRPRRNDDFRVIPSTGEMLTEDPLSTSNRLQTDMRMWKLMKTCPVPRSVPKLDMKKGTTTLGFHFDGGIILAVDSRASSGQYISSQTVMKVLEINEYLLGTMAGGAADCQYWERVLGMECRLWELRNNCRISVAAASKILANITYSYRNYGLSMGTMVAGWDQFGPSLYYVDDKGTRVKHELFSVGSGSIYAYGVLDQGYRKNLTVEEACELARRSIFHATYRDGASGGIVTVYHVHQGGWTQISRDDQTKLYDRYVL

Homo sapiens = organism: Homo sapiens; assay: To identify inhibition of the IFN signalling (Jak-Stat) pathway via expression of an eGFP reporter gene under the control of an IFN-stimulated response element (ISRE) containing MxA promoter.; type: functional; conditions: 30 µM
[7] = target: T4, Tyrosyl-tRNA synthetase, putative (Trypanosoma cruzi (strain CL Brener)) (UniProt Q4DSP6); assay: Trypanosoma cruzi tyrosyl tRNA synthetase (TcYRS) _High Tyrosine SOP; type: functional; conditions: 30 µM; also: in the data most compounds retested in dose-response had high values
T4 sequence (whole entry): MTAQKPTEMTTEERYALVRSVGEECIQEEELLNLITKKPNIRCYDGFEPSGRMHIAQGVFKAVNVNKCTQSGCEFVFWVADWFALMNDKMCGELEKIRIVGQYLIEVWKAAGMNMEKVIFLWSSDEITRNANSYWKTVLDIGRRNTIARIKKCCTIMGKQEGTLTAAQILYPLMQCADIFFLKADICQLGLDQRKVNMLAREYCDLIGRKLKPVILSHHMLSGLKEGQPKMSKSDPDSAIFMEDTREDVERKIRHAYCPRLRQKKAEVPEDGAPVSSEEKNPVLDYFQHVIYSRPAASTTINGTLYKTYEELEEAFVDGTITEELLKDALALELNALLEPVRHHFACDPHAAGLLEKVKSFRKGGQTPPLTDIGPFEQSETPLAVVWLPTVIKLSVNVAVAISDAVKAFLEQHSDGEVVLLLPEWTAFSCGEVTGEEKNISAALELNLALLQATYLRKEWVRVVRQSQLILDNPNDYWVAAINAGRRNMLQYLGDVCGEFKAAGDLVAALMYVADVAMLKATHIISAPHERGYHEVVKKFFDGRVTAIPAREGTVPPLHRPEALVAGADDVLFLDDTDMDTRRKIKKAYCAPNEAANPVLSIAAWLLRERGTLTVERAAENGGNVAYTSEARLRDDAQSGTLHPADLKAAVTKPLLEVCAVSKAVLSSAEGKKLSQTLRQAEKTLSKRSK

[8] = target: T4, Tyrosyl-tRNA synthetase, putative (Trypanosoma cruzi (strain CL Brener)); assay: Trypanosoma cruzi tyrosyl tRNA synthetase (TcYRS) SOP; type: functional; conditions: 30 µM
[9] = target: Chromo domain-containing protein 1 (Saccharomyces cerevisiae (strain ATCC 204508 / S288c) (Baker's yeast)) (UniProt P32657); assay: ScCHD-1 Enzyme Inhibition Assay; type: functional; conditions: 30 µM; also: in the data most compounds retested in dose-response had high values
Sequence of Chromo domain-containing protein 1 (Saccharomyces cerevisiae (strain ATCC 204508 / S288c) (Baker's yeast)) (P32657 whole entry, the tested form may be a part): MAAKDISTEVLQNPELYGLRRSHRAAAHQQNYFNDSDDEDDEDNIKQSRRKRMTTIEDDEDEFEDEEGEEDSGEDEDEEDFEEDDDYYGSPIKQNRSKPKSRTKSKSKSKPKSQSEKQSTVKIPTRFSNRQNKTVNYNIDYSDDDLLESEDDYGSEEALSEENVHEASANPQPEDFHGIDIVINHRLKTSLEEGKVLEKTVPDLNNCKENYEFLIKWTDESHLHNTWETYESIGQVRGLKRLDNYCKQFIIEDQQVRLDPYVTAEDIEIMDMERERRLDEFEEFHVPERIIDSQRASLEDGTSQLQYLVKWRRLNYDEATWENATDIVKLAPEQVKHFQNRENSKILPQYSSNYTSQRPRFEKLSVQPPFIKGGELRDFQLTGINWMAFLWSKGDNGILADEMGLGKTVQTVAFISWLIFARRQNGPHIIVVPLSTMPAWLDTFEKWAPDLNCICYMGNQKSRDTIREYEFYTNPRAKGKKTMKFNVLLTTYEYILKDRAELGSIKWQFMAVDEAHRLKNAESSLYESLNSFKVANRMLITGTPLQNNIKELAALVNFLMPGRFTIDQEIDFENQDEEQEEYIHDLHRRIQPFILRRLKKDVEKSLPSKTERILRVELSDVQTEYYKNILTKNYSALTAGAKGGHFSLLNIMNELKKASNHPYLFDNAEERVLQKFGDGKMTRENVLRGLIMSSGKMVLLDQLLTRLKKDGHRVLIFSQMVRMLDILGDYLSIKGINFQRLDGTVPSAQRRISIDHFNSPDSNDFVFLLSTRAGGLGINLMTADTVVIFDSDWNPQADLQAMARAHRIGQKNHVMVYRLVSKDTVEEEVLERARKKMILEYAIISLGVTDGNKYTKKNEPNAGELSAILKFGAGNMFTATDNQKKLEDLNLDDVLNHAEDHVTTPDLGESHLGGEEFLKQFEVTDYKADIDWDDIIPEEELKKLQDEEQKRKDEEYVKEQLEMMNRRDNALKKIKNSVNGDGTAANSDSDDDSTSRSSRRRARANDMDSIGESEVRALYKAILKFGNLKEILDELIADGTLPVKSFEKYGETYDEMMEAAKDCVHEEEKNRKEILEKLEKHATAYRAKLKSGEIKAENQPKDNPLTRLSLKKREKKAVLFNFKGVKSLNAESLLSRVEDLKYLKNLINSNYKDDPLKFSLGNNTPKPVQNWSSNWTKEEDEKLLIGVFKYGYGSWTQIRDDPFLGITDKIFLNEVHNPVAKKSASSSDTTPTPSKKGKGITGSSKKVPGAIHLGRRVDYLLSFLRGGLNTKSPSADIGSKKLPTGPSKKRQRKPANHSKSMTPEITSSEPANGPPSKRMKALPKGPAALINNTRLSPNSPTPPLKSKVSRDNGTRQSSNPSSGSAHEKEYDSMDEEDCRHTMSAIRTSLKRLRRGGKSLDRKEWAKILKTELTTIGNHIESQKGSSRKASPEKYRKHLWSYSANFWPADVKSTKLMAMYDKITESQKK

Sequence of Protein translocase subunit SecA (Escherichia coli (strain K12)) (P10408 whole entry): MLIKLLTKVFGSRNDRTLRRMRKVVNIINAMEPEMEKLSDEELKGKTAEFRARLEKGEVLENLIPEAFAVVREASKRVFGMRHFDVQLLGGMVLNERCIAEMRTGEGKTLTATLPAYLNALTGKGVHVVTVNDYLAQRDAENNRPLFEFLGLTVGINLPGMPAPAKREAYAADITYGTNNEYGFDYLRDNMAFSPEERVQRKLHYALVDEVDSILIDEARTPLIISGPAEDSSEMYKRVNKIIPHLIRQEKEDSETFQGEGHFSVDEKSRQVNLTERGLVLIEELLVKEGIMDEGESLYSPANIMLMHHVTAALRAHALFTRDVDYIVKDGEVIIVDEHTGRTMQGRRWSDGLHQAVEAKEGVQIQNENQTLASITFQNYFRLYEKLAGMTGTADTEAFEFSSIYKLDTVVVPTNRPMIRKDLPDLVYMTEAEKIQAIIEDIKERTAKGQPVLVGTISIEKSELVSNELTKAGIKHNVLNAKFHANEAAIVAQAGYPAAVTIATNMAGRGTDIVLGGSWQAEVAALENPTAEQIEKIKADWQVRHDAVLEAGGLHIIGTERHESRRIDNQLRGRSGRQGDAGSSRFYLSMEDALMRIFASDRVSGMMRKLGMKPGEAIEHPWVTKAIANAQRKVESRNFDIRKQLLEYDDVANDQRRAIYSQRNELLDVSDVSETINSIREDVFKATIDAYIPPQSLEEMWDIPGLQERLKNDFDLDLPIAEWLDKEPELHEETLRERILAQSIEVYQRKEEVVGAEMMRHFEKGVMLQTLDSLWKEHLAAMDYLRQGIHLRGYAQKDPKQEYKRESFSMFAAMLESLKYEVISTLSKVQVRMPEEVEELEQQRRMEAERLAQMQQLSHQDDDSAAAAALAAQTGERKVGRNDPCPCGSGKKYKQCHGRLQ

SMILES	Percent Effect [1]	Percent Effect [2]	Percent Effect [3]	Percent Effect [4]	Percent Effect (Trypanosoma cruzi)	Percent Effect [5]	Percent Effect [6]	Percent Effect (Homo sapiens)	Percent Effect [7]	Percent Effect [8]	Percent Effect [9]
COCCCN1CCCN(C(C)C(=O)Nc2cccc(I)c2)CC1 (configuration not stated)	-5.27%	-5.41%	1.61%	1.25%	-7.42%	-5%	15.1%	-8.39%	1.98%	-3.66%	-0.402%
Cc1ncc2c(n1)CN(CC(=O)Nc1nncs1)CC2	-1.88%	2.63%	-37.1%	5.79%	3.27%	1.08%	6.01%	-6.49%	5.42%	11.1%	-4.76%
NC(=O)CN1CCCN(C(=O)c2ccn(-c3ccccc3)n2)CC1	0.801%	9.72%	-1.01%	12.3%	1.26%	9.71%	11.9%	13.7%	5.26%	7.69%	-4.05%
CC(C)CC(=O)N1CCCn2cnc(CN3CCCC3=O)c2C1	-3.7%	0%	-0.875%	-3.33%	-3.23%	1.74%	-0.429%	-1.05%	2.15%	6.17%	-0.173%
Cc1occc1C(=O)N1CCC2(CC1)NC(=O)CC2c1cnn(C)c1 (configuration not stated)	-3.16%	10.8%	-0.0675%	-1.75%	1.86%	7.33%	9.41%	-9.35%	0%	12.8%	0.845%
CC(C(=O)NCc1cccc(N2CC=CC2)c1)n1cccn1 (configuration not stated)	-6.41%	0%	3.53%	1.65%	-1.5%	-1.15%	-1.5%	22.9%	0.49%	-2.44%	-1.88%
Cc1nc(CSCCC(=O)NCc2cccnc2N(C)C)cs1	-0.871%	20.2%	-1.17%	-7.06%	5.38%	4.56%	7.45%	5.3%	6.4%	24.1%	-7.54%
CC(=O)c1ccc(C(=O)NCCCOC(C)c2ccccc2)s1 (configuration not stated)	-1.12%	7.89%	0.104%	-8.61%	1.07%	-8.28%	13.9%	21.8%	-3.19%	10.4%	-1.78%
COc1ccccc1CN1C(=O)O[C@@H]2CN(c3nccs3)C[C@@H]21	-8.53%	0%	2%	2.51%	-5.75%	-3.12%	11.2%	15.3%	2.73%	3.7%	-3.84%
Cc1cnn(CCNCC(O)COc2ccc(C#N)cc2)c1 (configuration not stated)	-4.77%	15.2%	-8.43%	8.11%	1.42%	2.28%	8.44%	-3.4%	5.42%	13.9%	-5.58%
Cc1ccccc1C1CCCN1C(=O)CN1CC2(CCNCC2)OC1=O (configuration not stated)	-4.66%	8.11%	-3.53%	12.1%	6.76%	0%	13.1%	-1.19%	4.76%	9.76%	87.8%
O=C(Cn1cnc(-c2ccccc2)cc1=O)Nc1ccncc1	-2.42%	20.8%	-3.34%	-1.53%	2.07%	1.94%	16.9%	26.1%	6.35%	16.7%	-9.23%
Cc1cccc(C(=O)Nc2ccc(OC3CCN(C)CC3)cc2)c1	-3.56%	7.79%	6.98%	12%	7.57%	22.1%	7.82%	-1.95%	5.38%	13.6%	-8.12%
Fc1cnc(N2CCCC3(CN(Cc4ccncc4)CCO3)C2)nc1 (configuration not stated)	-2.51%	13.3%	12.9%	-0.573%	-2.95%	1.63%	12.2%	8.63%	8.51%	16.7%	-5.31%
O=C(NCCc1cccs1)[C@H]1CO[C@H]2CCNC[C@H]2C1	0.545%	13.5%	0.0792%	-4.42%	-4.99%	6.05%	19.4%	12.4%	1.08%	10.3%	-2.47%
COc1ccc(NC(=O)CCC2CCCN(Cc3ncon3)C2)cc1Cl (configuration not stated)	-3.35%	10.7%	-3.08%	17.1%	2.82%	7.81%	24.8%	-6.37%	8.2%	18.5%	92.7%
CCCNC(=O)CCNC(=O)Cc1nc(-c2ccco2)oc1C	-3.29%	2.67%	-1.47%	12.8%	-5.16%	4.69%	13.2%	8.33%	3.83%	8.64%	-3.56%
CC(C)OCCOCc1cccc(NC(=O)NCc2ccncc2)c1	2.27%	13%	-7.84%	-0.138%	-0.295%	-11%	11.5%	30.4%	6.45%	13.6%	-2.65%
N#Cc1cccc(NC(=O)N[C@H](CO)c2ccccc2)c1	-2.38%	5.41%	5.16%	5.37%	-1.35%	3.33%	11.6%	5.19%	1.59%	12.2%	-2.38%
Cc1cc(=O)n2ncnc2n1CC(O)c1ccccc1Cl (configuration not stated)	-0.278%	7.89%	6.81%	-5.31%	-6.52%	-8.28%	18.1%	-6.46%	3.19%	7.79%	-2.48%
CCc1noc(C(C)N2CCN(Cc3noc(C)n3)CC2)n1 (configuration not stated)	1.26%	21.1%	-0.566%	-7.24%	1.32%	-4.21%	19.6%	15.5%	6.37%	17.1%	-7.65%
O=C(NCCn1ccnc1)c1ccn(-c2cccc(F)c2)n1	-6.24%	15.8%	-0.288%	-5.43%	-11.1%	-0.719%	2.28%	-0.954%	0.493%	3.7%	-2.98%
